Results from PubChem BioAssay AID1159580 (chemical genetic matrix, 2015).
The campaign covered roughly 5,500 compounds. About 2,000 (36%) were called active. About 18% were inconclusive and are not listed. Cut-off read from the data, not from the text of the source: active = normalized growth mostly below about 0.91 (no sharp cut-off); inconclusive = no clear call, values can overlap the other calls; inactive = mostly above about 0.92. The list shows a part of the results.

Experiment: chemical genetic growth profiling, strain panel (AID 1159580);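 note: tested at 20 µM; growth read once vehicle control cultures reached saturation at 30 °C; 1 = growth at the plate median or of vehicle wells; lower values mean less growth of the strain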
Details: S. cerevisiae deletion strains, growth OD

Measured: normalized growth

C[Se]C[C@H](N)C(=O)O
inactive: locus YAL013W, strain DEP1, active compounds read low 0.981 | locus YAL040C, strain CLN3, active compounds read low 1.05 | locus YCL061C, strain MRC1 (second series), active compounds read low 0.983 | locus YDR150W, strain NUM1, active compounds read low 1 | locus YDR363W, strain ESC2, active compounds read low 0.949 | locus YER002W, strain NOP16, active compounds read low 0.984 | locus YNL175C, strain NOP13, active compounds read low 0.953 | locus YNL197C, strain WHI3, active compounds read low 0.981 | locus YNL224C, strain SQS1, active compounds read low 0.97 | locus YNL322C, strain KRE1, active compounds read low 0.981 | locus YOR083W, strain WHI5 (second series), active compounds read low 0.984 | locus YPL241C, strain CIN2, active compounds read low 0.983
